About 30 (0.05%) of roughly 63,000 compounds were called active. No rule for the calls is given here. The list is a sample of the results.
target: G protein-activated inward rectifier potassium channel 2 (Homo sapiens) (UniProt P48051); assay: opens human GIRK2 potassium channels (AID 1259325); conditions: HEK293-GIRK2 thallium flux, Thallos fluorescence, MPD
Sequence (P48051 whole entry, looked up): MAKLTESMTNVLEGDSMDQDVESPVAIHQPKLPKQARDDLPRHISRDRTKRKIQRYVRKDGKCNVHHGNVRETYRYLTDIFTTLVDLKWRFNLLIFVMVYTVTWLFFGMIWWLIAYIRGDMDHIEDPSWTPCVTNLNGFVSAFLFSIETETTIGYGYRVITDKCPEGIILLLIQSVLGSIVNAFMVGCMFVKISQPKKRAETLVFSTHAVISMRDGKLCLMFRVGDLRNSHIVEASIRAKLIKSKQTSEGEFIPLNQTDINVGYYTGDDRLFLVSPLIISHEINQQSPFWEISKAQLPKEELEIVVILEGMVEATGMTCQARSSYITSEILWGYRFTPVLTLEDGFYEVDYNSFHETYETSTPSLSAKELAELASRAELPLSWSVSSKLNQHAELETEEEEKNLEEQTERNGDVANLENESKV

outcome, inactive:
CCCCCn1c(=O)c2c(nc3n2CC(C)CN3c2ccc(Oc3ccccc3)cc2)n(C)c1=O (stereo not drawn)
Cc1cc(C(=O)NCC#CCOc2ccc3c(c2)OCO3)c(C)o1
COc1cc(OC)cc(N(C)S(=O)(=O)c2ccsc2-c2nc(-c3cccc(C)c3)no2)c1
O=C(CSc1nnc(-c2ccc(Cl)cc2)c2ccccc12)N1CCOCC1
Cc1csc(SCC2CCN(S(=O)(=O)c3cccc(C(F)(F)F)c3)CC2)n1
CC(C)(C)OC(=O)COc1ccc2c(c1)O/C(=C\c1cc(Cl)cc3c1OCOC3)C2=O
Cc1nc(SCc2ccccc2)[nH]c(=O)c1CC(=O)Nc1ccc(C(C)C)cc1
Cc1ccc(S(=O)(=O)N(Cc2ccc(Cl)cc2)C(=O)N2CCN(C)CC2)cc1
COc1ccc(C)c2sc(N(CCCn3ccnc3)C(=O)/C=C/c3cccs3)nc12
CCC(C(=O)Nc1cc(F)ccc1F)n1cc(-c2nc(-c3cnccn3)no2)ccc1=O (stereo not drawn)
COc1cc(NC(=O)Cn2cnc3c(-c4ccc(Cl)cc4)csc3c2=O)cc(OC)c1
COc1ccccc1OCC#CCNC(=O)c1cnccn1
Cc1cc(C)c2c(c1)c(=O)c1c(n2C)CCN(C(=O)Nc2cc(Cl)ccc2C)C1
COc1ccc(C2(CNC(=O)C3CCN(S(C)(=O)=O)CC3)CCOCC2)cc1
O=C(CSc1cc(C(F)(F)F)c2cc3c(cc2n1)OCO3)NCc1ccco1
O=C(Cc1ccc(NS(=O)(=O)c2c(F)cccc2F)cc1)NCc1cccs1
Cc1nn(-c2ncc(NC(=O)c3cccc4ccccc34)cn2)c(C)c1C
Cc1nc(C)c(-c2nnc(NC(=O)COc3cccc4c3OC(C)(C)C4)o2)s1
COc1ccc(F)cc1S(=O)(=O)N1CCN=C1c1ccccc1
O=C(CSCc1ccccc1)Nc1cnoc1
COc1ccc(Cn2cc(S(=O)(=O)N3CCCCC3)ccc2=O)cc1F
O=C(CC1CCCC1)N(CCc1cccs1)Cc1ccoc1
Cc1cc(SCC(=O)c2ccc3c(c2)OCO3)nc(C(C)C)n1
C=C(C)COc1ccc(-c2nc(N)nc(C(F)(F)F)c2-c2ccccc2OC)c(O)c1
CCOC(=O)C1CCc2sc(NC(=O)C3CCCN(Cc4nc(-c5cccnc5)no4)C3)nc21 (stereo not drawn)
CCOC(=O)CN1CCC(c2nnc(-c3ccc(F)cc3)o2)CC1
CCOC(=O)c1cnn2ccc(NC(=O)C(c3ccccc3)c3ccccc3)cc12
O=C1CC(c2nc3ccccc3n2CCOc2ccccc2)CN1c1ccccc1 (stereo not drawn)
COc1ccccc1N1CCN(CC(=O)N2CCN(S(C)(=O)=O)CC2)C1=O
COc1ccccc1NC(=O)CN1N=NC2C(=O)N(c3ccc(F)c(F)c3)C(=O)C21 (stereo not drawn)
CCOc1ccc(C2C(C(=O)c3sc(C)nc3C)=C(O)C(=O)N2CCCN(C)C)cc1 (stereo not drawn)
CN(C)C(CNC(=O)C1c2ccccc2Oc2ccccc21)c1cccn1C (stereo not drawn)
CCCN(C)c1nccn2c(=O)n(CC(=O)Nc3cccc(CC)c3)nc12
CCOC(=O)c1ccc(NC(=O)Cn2ccn(Cc3ccc(Cl)cc3)c(=O)c2=O)cc1
Cc1nc(C)c(-c2ccc(=O)n(CCNC(=O)C3CCN(S(C)(=O)=O)CC3)n2)s1
O=C(c1ccc2c(c1)OCO2)N1CCC(CSc2ccccn2)CC1
COc1ccc(S(=O)(=O)N2CCCOC2CNC(=O)C(=O)NCc2ccc(C)cc2)cc1OC (stereo not drawn)
Cn1c(=O)n(CCc2ccccc2)c(=O)c2c(N3CCN(C(=O)c4ccco4)CC3)ccnc21
COc1cccc(CSc2nc(C)c(CC(=O)NCc3cccs3)c(=O)[nH]2)c1
COc1ccc(NC(=O)CSc2nnc(C3CC(=O)N(c4ccc(C)cc4)C3)o2)cc1 (stereo not drawn)
O=C(O)CCC/C=C\C[C@@H]1C(/C=C/[C@@H](O)COc2cccc(C(F)(F)F)c2)[C@H](O)C[C@@H]1O (stereo partly drawn)
O=C(CSc1ccc(-c2nc(-c3ccccc3)no2)cn1)NCc1ccc2c(c1)OCO2
CCCNC(=O)Cn1nc2c(c1NC(=O)COc1ccccc1F)CSC2
O=C(COc1ccc(Cl)cc1)Nc1ccc(N2CCCCS2(=O)=O)cc1
O=C1CC(C(=O)Nc2ccccc2Cl)n2c(nc3ccccc32)N1 (stereo not drawn)
COCCNC(=O)c1[nH]c2ccccc2c1NC(=O)c1cccc(C)c1
COc1cc(/C=C2\Oc3c4c(cc(C)c3C2=O)OCN(C2CC2)C4)cc(OC)c1OC
CCc1ccc(NC(=O)NCCNc2cc(Nc3ccccn3)ncn2)cc1
Cc1cc(C)n(-c2cc(SCC(=O)N3CCCC3)ncn2)n1
COc1ccc(-c2ccc(C)c(NC(=O)c3cc4ccccc4oc3=O)c2)nn1
Cn1cccc(C(=O)Nc2ccc3c(c2)CCC(=O)N3)c1=O
O=C(CCn1c(=O)oc2ccc(Cl)cc21)N1CCN(c2ccccc2Cl)CC1
COc1cccc(OCc2nc3c(C)cccc3[nH]2)c1
CCC(C)c1ccc(Cn2c(CO)nc3ccccc32)cc1 (stereo not drawn)
CC(=O)c1cccc(NC(=O)CCCn2cnc(-c3ccc(F)cc3)cc2=O)c1
COCCn1c(SCc2nc(-c3ccc(Cl)cc3)no2)nc2cc3c(cc2c1=O)OCO3
CCOc1cc(C(=O)Nc2ccc3c(c2)N(C(C)=O)CCC3)cc(OCC)c1OCC
Cn1cnnc1SCc1cc(=O)c(OCC(=O)NCc2ccco2)co1
COC(=O)c1[nH]c(C)c(C(O)=C2C(=O)C(=O)N(CCCN(C)C)C2c2cccs2)c1C (stereo not drawn)
O=C(Nc1nc(-c2cc3ccccc3o2)cs1)c1ccc(S(=O)(=O)N2CCOCC2)cc1
Cc1ccnc(Nc2cc(NCCNC(=O)Nc3cccc(Cl)c3)ncn2)c1
COc1cccc(NC(=O)CSc2ncc(S(=O)(=O)c3ccc(Cl)cc3)c(=O)[nH]2)c1
O=S(=O)(Cc1nc(-c2cccc(Cl)c2)no1)c1ccccc1
